About 79,000 compounds went through this panel and 15% of them were active in at least one assay; those are over-represented in the sample as a whole. The source made the active and inactive calls. No stated cut-off is given here; in the data, active means growth inhibition above about 70%; inactive means the rest.
How the values were obtained:
[1] = NCI Yeast Anticancer Drug Screen. Data for the rad52 strain (AID 147);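 further: 0% = growth of vehicle-treated control cultures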; conditions: S. cerevisiae rad52 mutant growth inhibition, active compounds read high
Procedure, shortened: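 Inhibition of yeast growth, referenced to vehicle controls, was the measured output for a strain with defective DNA damage repair.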

[2] = NCI Yeast Anticancer Drug Screen. Data for the wt1 strain (AID 149);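 further: 0% = growth of vehicle-treated wt1 cultures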; conditions: S. cerevisiae wt1 strain (SPY 50644) growth inhibition, active compounds read high
Procedure, shortened: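 The wt1 strain was treated with compounds, and growth was compared with vehicle-treated cultures to give inhibition.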

[3] = NCI Yeast Anticancer Drug Screen. Data for the mgt1 strain (AID 153); conditions: S. cerevisiae mgt1 mutant growth inhibition, active compounds read high
Procedure, shortened: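 In the mgt1 strain, test compounds were added and growth inhibition was determined relative to vehicle-treated controls.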

[4] = NCI Yeast Anticancer Drug Screen. Data for the rad50 strain (AID 155);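 further: 0% = growth of vehicle-only cultures of the same strain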; conditions: S. cerevisiae rad50 strain growth inhibition, active compounds read high
Procedure, shortened: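 Cells are treated with compound, grown, and their growth is then scored against vehicle-only cultures of the same repair-deficient yeast strain.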

[5] = NCI Yeast Anticancer Drug Screen. Data for the mec2-1 strain (AID 157); conditions: S. cerevisiae mec2-1 strain, active compounds read high
Procedure, shortened: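 Each compound was tested on mec2-1 yeast, a strain altered in DNA damage repair or cell cycle control. Growth inhibition is reported relative to vehicle.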

[6] = NCI Yeast Anticancer Drug Screen. Data for the sgs1 mgt1 strain (AID 161);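 further: 0% = growth of cultures given vehicle only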; conditions: S. cerevisiae sgs1 mgt1 strain, active compounds read high
Procedure, shortened: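 Mutant yeast exposed to compound; growth scored against vehicle-only wells.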

[7] = NCI Yeast Anticancer Drug Screen. Data for the CLN2oe strain (AID 163);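 further: 0% = growth of vehicle-only control cultures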; conditions: S. cerevisiae CLN2oe strain, active compounds read high
Procedure, shortened: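 First, the altered yeast strain was treated with each compound; second, its growth was measured; finally, inhibition was derived by comparison with vehicle controls.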

[8] = NCI Yeast Anticancer Drug Screen. Data for the cln2 rad14 strain (AID 165);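 further: 0% = growth equal to vehicle treated cultures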; conditions: S. cerevisiae cln2 rad14 strain, active compounds read high
Procedure, shortened: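 Test compounds were added to cln2 rad14 yeast cultures; inhibition of growth was then determined by comparison with vehicle treatment.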

[9] = NCI Yeast Anticancer Drug Screen. Data for the bub3 strain (AID 167); conditions: S. cerevisiae bub3 mutant strain, active compounds read high
Procedure, shortened: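 Part of a panel of yeast mutants defective in DNA damage repair or cell cycle regulation. Each strain is grown with compound, and inhibition is calculated relative to solvent-treated cultures.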

[10] = NCI Yeast Anticancer Drug Screen. Data for the wt2 strain (AID 169);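 further: 0% = growth of vehicle-treated yeast cultures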; conditions: S. cerevisiae wt2 strain growth inhibition, active compounds read high
Procedure, shortened: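 The panel's yeast strains carry defined changes in DNA repair or cell cycle genes. Each strain is grown with compound, and growth loss is scored relative to vehicle.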

[11] = NCI Yeast Anticancer Drug Screen. Data for the mlh1 strain (AID 171);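 further: 0% = growth of vehicle-treated control cultures of the same strain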; conditions: S. cerevisiae mlh1 strain growth inhibition, active compounds read high
Procedure, shortened: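 Inhibition values reflect reduced yeast growth in the presence of compound, referenced to vehicle controls, using a strain chosen for its alteration in DNA repair or cell cycle control.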

[12] = NCI Yeast Anticancer Drug Screen. Data for the sgs1 strain (AID 173);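 further: 0% = growth of vehicle-only control cultures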; conditions: S. cerevisiae sgs1 mutant, active compounds read high
Procedure, shortened: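 Vehicle-treated cultures served as reference for growth inhibition of a yeast strain altered in DNA damage repair or cell cycle control after compound exposure.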

[13] = NCI Yeast Anticancer Drug Screen. Data for the rad50EPP+ strain (AID 151);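 further: 0% = growth of vehicle-treated control cultures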; conditions: S. cerevisiae rad50 mutant strain, active compounds read high
Procedure, shortened: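 Genetically defined yeast (rad50EPP+, DNA damage repair alteration) is grown with compound, and inhibition of growth is expressed relative to vehicle-treated controls.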

[14] = NCI Yeast Anticancer Drug Screen. Data for the rad14 strain (AID 159);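 further: 0% = growth of vehicle-treated control cultures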; conditions: S. cerevisiae rad14 strain growth inhibition, active compounds read high
Procedure, shortened: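 Readout: yeast growth inhibition, referenced to vehicle-only cultures. Strain bears a defined alteration in DNA damage repair.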

[15] = NCI Yeast Anticancer Drug Screen. Data for the mlh1 rad18 strain (AID 175); conditions: S. cerevisiae mlh1 rad18 strain growth inhibition, active compounds read high
Procedure, shortened: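 Inhibition values reflect reduced growth of mutant yeast versus vehicle-treated controls following compound exposure; the mutations affect DNA damage repair.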

[16] = at 5.0 µM (retest, dose inferred, filed as 0.5)
[17] = at 50.0 µM (retest, dose inferred, filed as 5.0)

Measured: growth inhibition

CC(C)(CCCCC(C)(C)[N+](C)(C)C)[N+](C)(C)C
inactive: [1]; at 1.2 µM -4% | [1]; at 3.7 µM -6% | [1]; at 11.0 µM -5% | [1]; at 33.0 µM -10% | [1]; at 100.0 µM -1% | [2]; at 1.2 µM -2% | [2]; at 3.7 µM 0% | [2]; at 11.0 µM -1% | [2]; at 33.0 µM -1% | [2]; at 100.0 µM 1% | [3]; at 1.2 µM -4% | [3]; at 3.7 µM -3% | [3]; at 11.0 µM -4% | [3]; at 33.0 µM -16% | [3]; at 100.0 µM -2% | [4]; at 1.2 µM -10% | [4]; at 3.7 µM -18% | [4]; [16] 4% | [4]; at 11.0 µM -25% | [4]; at 33.0 µM -4% | [4]; [17] 54% | [4]; at 100.0 µM -2% | [5]; at 1.2 µM 0% | [5]; at 3.7 µM 1% | [5]; [16] 21% | [5]; at 11.0 µM 0% | [5]; at 33.0 µM 1% | [5]; [17] 42% | [5]; at 100.0 µM -1% | [6]; [16] 0% | [6]; [17] 31% | [7]; at 1.2 µM -4% | [7]; at 3.7 µM -2% | [7]; at 11.0 µM 2% | [7]; at 33.0 µM -3% | [7]; at 100.0 µM -1% | [8]; [16] 44% | [8]; [17] 52% | [9]; at 1.2 µM -1% | [9]; at 3.7 µM 0% | [9]; [16] -1% | [9]; at 11.0 µM -1% | [9]; at 33.0 µM 0% | [9]; at 100.0 µM 0% | [10]; at 1.2 µM -2% | [10]; at 3.7 µM -2% | [10]; at 11.0 µM -5% | [10]; at 33.0 µM -5% | [10]; at 100.0 µM -1% | [11]; at 1.2 µM 1% | [11]; at 3.7 µM 1% | [11]; at 11.0 µM 0% | [11]; at 33.0 µM 0% | [11]; at 100.0 µM -1% | [12]; at 1.2 µM -1% | [12]; at 3.7 µM 1% | [12]; at 11.0 µM -2% | [12]; at 33.0 µM 0% | [12]; at 100.0 µM 0%
active: [4]; at 50.0 µM 85.2% | [5]; at 50.0 µM 88.5% | [6]; at 50.0 µM 89.1% | [8]; at 50.0 µM 87.2% | [9]; [17] 98% | [9]; at 50.0 µM 85.5%

COc1ccc(C2C3=C(COC3=O)OC(C)(C)Oc3cc4c(cc32)OCO4)cc1OC (stereo not drawn)
inactive: [1]; at 1.2 µM 17% | [1]; at 3.7 µM 19% | [1]; at 11.0 µM 11% | [1]; at 33.0 µM 47% | [13]; at 1.2 µM 5% | [13]; at 3.7 µM 4% | [13]; at 11.0 µM 4% | [13]; at 33.0 µM 4% | [13]; at 100.0 µM 12% | [3]; at 1.2 µM 27% | [3]; at 3.7 µM 26% | [3]; at 11.0 µM 31% | [3]; at 33.0 µM 54% | [4]; at 1.2 µM 15% | [4]; at 3.7 µM 26% | [4]; [16] 0% | [4]; at 11.0 µM 33% | [4]; at 33.0 µM 57% | [5]; at 1.2 µM 25% | [5]; at 3.7 µM 29% | [5]; [16] 9% | [5]; at 11.0 µM 33% | [5]; at 33.0 µM 58% | [5]; [17] 65% | [14]; at 1.2 µM 11% | [14]; at 3.7 µM 5% | [14]; at 11.0 µM 5% | [14]; at 33.0 µM 30% | [6]; [16] -9% | [6]; [17] 50% | [7]; at 1.2 µM 11% | [7]; at 3.7 µM 17% | [7]; at 11.0 µM 10% | [7]; at 33.0 µM 18% | [8]; [16] -1% | [8]; [17] 57% | [9]; at 1.2 µM -47% | [9]; at 3.7 µM -56% | [9]; [16] -9% | [9]; at 11.0 µM -33% | [9]; at 33.0 µM 24% | [10]; at 1.2 µM 5% | [10]; at 3.7 µM 2% | [10]; at 11.0 µM 8% | [10]; at 33.0 µM 26% | [11]; at 1.2 µM -11% | [11]; at 3.7 µM 0% | [11]; at 11.0 µM 6% | [11]; at 33.0 µM 57% | [12]; at 1.2 µM 37% | [12]; at 3.7 µM 23% | [12]; at 11.0 µM 27% | [12]; at 33.0 µM 61% | [15]; [16] -1%
active: [1]; at 100.0 µM 93% | [3]; at 100.0 µM 94% | [4]; [17] 91% | [4]; at 50.0 µM 97% | [4]; at 100.0 µM 90% | [5]; at 50.0 µM 96.1% | [5]; at 100.0 µM 95% | [14]; at 100.0 µM 91% | [6]; at 50.0 µM 96.7% | [7]; at 100.0 µM 90% | [8]; at 50.0 µM 91.6% | [9]; [17] 86% | [9]; at 50.0 µM 96.3% | [9]; at 100.0 µM 88% | [10]; at 100.0 µM 90% | [11]; at 100.0 µM 94% | [12]; at 100.0 µM 94% | [15]; [17] 96% | [15]; at 50.0 µM 97.5%

Nc1nc(N)c2nc(CNc3ccc(C(=O)NC(CCC(=O)O)C(=O)O)cc3F)cnc2n1 (stereo not drawn)
inactive: [1]; at 1.2 µM 28% | [1]; at 3.7 µM 42% | [1]; at 11.0 µM 62% | [13]; at 1.2 µM 23% | [13]; at 3.7 µM 13% | [13]; at 11.0 µM 13% | [13]; at 33.0 µM 15% | [13]; at 100.0 µM 39% | [3]; at 1.2 µM 19% | [3]; at 3.7 µM 16% | [3]; at 11.0 µM 15% | [3]; at 33.0 µM 36% | [3]; at 100.0 µM 63% | [4]; at 1.2 µM 7% | [4]; at 3.7 µM 18% | [4]; [16] 13% | [4]; at 11.0 µM 30% | [4]; at 33.0 µM 55% | [4]; at 50.0 µM 43% | [5]; at 1.2 µM 19% | [5]; at 3.7 µM 26% | [5]; [16] 26%
active: [1]; at 33.0 µM 82% | [1]; at 100.0 µM 89% | [4]; [17] 86% | [4]; at 100.0 µM 74% | [5]; at 11.0 µM 81% | [5]; at 33.0 µM 93% | [5]; [17] 97% | [5]; at 50.0 µM 86.7%

From PubChem BioAssay (NCI)
